The whole screen tested about 370,000 compounds, of which about 6,800 (1.8%) were called active. This is one part of a sample in which actives are shown more often than they occur. A number with no mark means an inactive call.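 The calls were made as follows: active = activation above a cutoff set at the mean of all screened compounds plus 3 SD (cut at about 10% in these data); inactive = the rest.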

The test system of this experiment is Nuclear hormone receptor DAF-12 (Heterodera glycines), GAL4 fusion. The experiment in a line: hgDAF-12 GAL4 fusion reporter activation – cell-based, luminescence, HEK293, UAS-luciferase, primary screen (AID 687014).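 Also: 0% = DMSO wells and 100% = sodium butyrate wells.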 The note with it: HEK293 GAL4-hgDAF12 UAS-luciferase reporter, agonist luminescence; at 6.8 µM; stronger effect = higher value; normalized to butyrate control.
With `CC(C)(C)NS(=O)(=O)c1ccc(NC(=O)C2CCCO2)cc1` (stereo unspecified), the activation was -2.61%.
Then `Cc1cc(C)nc(Nc2n[nH]c(-c3ccccc3N)n2)n1`, with 12.2% (active).
As to `COc1ccc(C(C)(O)c2nc(-c3cc(F)cc(F)c3)cs2)cc1` (stereo unspecified), the activation was -1.7%.
Then `COC(=O)C(NC(C)=O)(Nc1nc2c(s1)CCCC2)C(F)(F)F` (stereo unspecified), with -0.75%; and `Cc1csc(SCC(=O)Nc2sccc2C#N)n1`, with 17.8% (active).
Then `CCC1(C)COC(c2ccc(OC)c(OC)c2)OC1` (stereo unspecified), with -1.37%; and `O=C(NCCCN1CCOCC1)c1cnn2c(-c3ccccc3)cc(-c3ccccc3)nc12`, with -2.14%.
Then `COc1cc(CN2CCNC(=O)C2CC(=O)NCCc2ncccc2C)cc(OC)c1` (stereo unspecified), with -1.06%; and `O=C1CC[C@@H]2CC3(C[C@@H]4CCN1[C@H]24)Nc1cc([N+](=O)[O-])ccc1NC3=NC1CCCCC1` (stereo partly specified), with 0.54%; and `CCOC(=O)C1CCN(C(=O)C(C)(C)NC(=O)Nc2ccc(F)c(F)c2)CC1`, with -0.28%.
As to `CC(C)[C@H]1COCCS(=O)(=O)N1Cc1ccccc1-c1cccc2c1sc1ccccc12`, the activation was 2.06%.
In the case of `COc1ccc(C(=O)OCCN(C)C2CN(Cc3cn(Cc4cccc(C)c4)nn3)S(=O)(=O)C2)cc1OC` (stereo unspecified), the activation was 0.81%.
Then `C[C@@H](NC(=O)c1ccccc1OCC(=O)Nc1ccc(I)cc1)C(=O)N(C)Cc1ccccc1`, with -2.59%; and `Cc1ccc(C(=O)Nc2ccc(C)c(S(=O)(=O)N(C)C)c2)s1`, with 17.3% (active).
On to `N#Cc1cccc(C(=O)NCC2CCN(C(=O)C(=O)c3cc4ccccc4o3)CC2)c1`, for which the activation is -0.57%.
Then `COc1ccc(C2CC(c3ccccc3)=NN2C(=O)CSc2nccc(=O)[nH]2)cc1` (stereo unspecified), with 1%.
Then `COc1ccc([C@H]2OC(=O)C[C@H]2C(=O)N2CCN(c3ccccc3F)CC2)cc1OC`, with 0.07%; and `COc1cc(/C=N/O)ccc1OCc1ccc([N+](=O)[O-])cc1`, with 19.8% (active); and `COc1cccc(/C=C2\CC3(OC(C)=O)CCCN2C3)c1` (stereo unspecified), with 1.14%.
For the molecule `O=C(CN1C(=O)C2C3C=CC(C3)C2C1=O)Nc1nc(-c2ccccn2)cs1` (stereo unspecified), the activation was 0.17%.
`COC(=O)[C@]12C[C@H](CC(=O)NCc3ccccc3)C(=O)N(CCc3ccc(OC)c(OC)c3)C1=C[C@H](C(C)(C)C)O[C@@H]2C`: the activation is 0.98%.
For the molecule `COc1ccc(OCC(=O)NN2Cc3ccccc3C2=N)cc1`, the activation is 1.16%.
Then `N#Cc1ccc(OCCCN2CCC(C(O)(c3ccccc3)c3ccccc3)CC2)c(F)c1`, with 0.54%.
Then `COc1cccc(-c2cc(CNC(=O)[C@@H](Cc3ccccc3)NC(=O)[C@H]3O[C@@H](n4cnc(C(N)=O)n4)[C@H](O)[C@@H]3O)no2)c1`, with 3.48%; and `CCc1ccccc1S(=O)(=O)Cc1ccc(C(=O)NCCc2ccccc2)o1`, with -1.29%; and `COC(=O)[C@]12C[C@H](CC(=O)NCc3ccccc3)C(=O)N(Cc3ccccc3)C1=C[C@H](COCc1ccccc1)O[C@@H]2C`, with -0.41%.
Then `O=C(c1cnn2ccccc12)N1CCc2ccccc21`, with 16.5% (active); and `CCC(=O)Nc1sc(C(=O)Nc2ccccc2)c(C)c1C(=O)OC`, with 13.4% (active); and `CCc1c(C)c2c(C)[nH]nc2oc1=O`, with -1.18%.
For `COc1ccc(NC(=O)c2cc([N+](=O)[O-])ccc2NC(=O)CNC2CCCCC2C)c(OC)c1` (stereo unspecified), the activation was 1.77%.
Then `Cc1ccc2nc(-c3ccc(Br)cc3)cn2c1`, with -6.8%.
Then `COc1ccc(N(CC(=O)NC(C)(C)C)C(=O)c2ccco2)cc1`, with 0.5%; and `COc1ccc(-c2onc(C)c2-c2ccc3c(c2)OCCO3)c(O)c1`, with -2.49%.
Then `COc1ccc(NC(=S)N2N=CCC2c2ccccc2)cc1` (stereo unspecified), with 16.5% (active).
As to `CCNc1nc(-c2cc3ccccc3o2)cs1`, the activation was 12.5% (active).
Then `O=C(Nc1ccc(F)cc1)c1cc2c(s1)CCCC2`, with 10.8% (active).
Consider `c1ccc(Cc2c(-c3ccco3)nc3c4ccccc4ccn23)cc1`, for which the activation was 22.7% (active).
Regarding `Cc1noc(C)c1NC(=O)Nc1ccc2c(c1)C(=O)N([C@H](C)CO)C[C@H](C)[C@H](CN(C)Cc1ccncc1)OCCCC[C@@H](C)O2`, the activation is 2.01%.
Then `Cc1ccc(NN=C2C(=O)OC(C)(C)OC2=O)c(C)c1`, with 11.5% (active); and `Cc1cc(C)cc(NC(=O)NC2CCCCCCC2)c1`, with 5.46%.
Consider `O=C(NCCS(=O)(=O)c1ccc(Br)cc1)c1ccccc1Cl`, for which the activation was 2.39%.
Then `COC(=O)N/N=C/c1cn(CCCOc2ccc(C)cc2)c2ccccc12`, with 15% (active); and `Cc1ccc(S(=O)(=O)N2C[C@@H](C)[C@]3(C2)[C@H](O)[C@H](OC(=O)NCc2ccccc2)C[C@H]2C(=O)N(c4ccccc4)C(=O)[C@H]23)cc1`, with -0.54%.
Consider `O=C(CCc1nnc(CCCCc2ccccc2)o1)NC(c1cccnc1)C(F)(F)F` (stereo unspecified), for which the activation was 1.64%.
Take `N[C@@H](Cc1ccccc1)C(=O)N1CCOCC1`: the activation was 0.96%.
For the molecule `CCOc1cccc(C(=O)Nc2cnn(Cc3ccccc3)c2)c1`, the activation is 2.99%.
Take `CC1CCN(c2ccc(-c3ccc(NC(=O)c4ccco4)cc3)nn2)CC1`: the activation is 7.1%.
Then `C[C@H]1CN([C@@H](C)CO)C(=O)CCCn2nncc2CO[C@@H]1CN(C)C(=O)Nc1ccc(N2CCN(C)CC2)cc1`, with -1.55%.
Consider `O=C(CCCOc1ccccc1)NNC(=O)c1ccc(Cl)cc1`, for which the activation was -0.32%.
With `COc1ccc(C2Nc3ccccc3C(=O)N2c2ccc(Cl)cc2)cc1Cn1cc([N+](=O)[O-])cn1` (stereo unspecified), the activation was 15.2% (active).
Then `O=C(CSc1nc2ccccc2c(=O)n1Cc1ccc(F)cc1)NCC1CCCO1` (stereo unspecified), with 0.43%; and `CC(c1ccc(N)cc1)c1cn(C)c2ccccc12` (stereo unspecified), with -1.36%; and `O=C(NCC1CCCO1)c1cc2c(s1)CCCC2` (stereo unspecified), with 7.29%.
Consider `COC(CNC(=O)[C@H](Cc1ccccc1)NC1(C(=O)NC2CCCCC2)CCCCC1)OC`, for which the activation was 1.76%.
For the molecule `O=C(NCc1ccco1)c1ccc(NS(=O)(=O)c2cccc([N+](=O)[O-])c2)cc1`, the activation was 0.98%.
As for `Cc1ccc(NNC(=O)C2CCC2)cc1C`, the activation was 1.26%.
Then `O=C(Nc1ccccc1C(=O)N1CCOCC1)c1ccc(Cl)cc1`, with -2.57%; and `O=c1c2c(nc3cc(-c4cccc(Cl)c4)[nH]n13)CCCC2`, with 18.1% (active); and `COC(=O)c1c(-c2ccc(OC)cc2)c2c(c3c4cc(OC)ccc4n(S(=O)(=O)c4ccc(F)cc4)c13)C(=O)N(C)C2`, with -2.44%.
As for `C/C(=N\OC(=O)c1ccccc1)c1c(C)nc2cc(C)ccn12`, the activation is 1.13%.
Then `CCc1ccc(Oc2coc3cc(O)ccc3c2=O)cc1`, with 2.19%; and `O=C(Nc1cc(-c2nc3ncccc3o2)ccc1Cl)c1ccco1`, with 2.36%.
Regarding `CC(NC(=O)C(=O)N/N=C/c1ccc(Cl)cc1)c1ccccc1` (stereo unspecified), the activation was -4.35%.
As to `COC(=O)[C@]12C[C@H](CC(=O)N3CCN(C(=O)C4CC4)CC3)C(=O)N(Cc3ccc4c(c3)OCO4)C1=C[C@H](C(C)(C)C)O[C@@H]2C`, the activation is 0.51%.
In the case of `Nc1ccc2nn(-c3ccc(Cl)cc3)nc2c1`, the activation is 18.1% (active).
Consider `Clc1cccc2c1C1CC2CCN1Cc1ccccc1` (stereo unspecified), for which the activation was 0.38%.
Take `COC(=O)c1c(NC(C)=O)sc(C(=O)Nc2ccccc2OC)c1C`: the activation was -3.24%.
Then `Brc1ccc(-c2noc(-c3ccccc3)n2)o1`, with 15.9% (active); and `O=C1Oc2ccccc2C(=O)/C1=C/c1ccccc1O`, with -1.59%; and `CC(=O)OC[C@@H]1CN(Cc2ccccc2)C[C@H](n2cnc3c(NCc4ccco4)ncnc32)O1`, with 1.43%.
For the molecule `Cc1ccc(COc2ccc(/C=N/NC(=O)CN3CCCCC3)cc2)cc1`, the activation is 10.7% (active).
Then `O=C(COC(=O)c1ccco1)Nc1ccc(Cl)cn1`, with 0.37%.
Consider `COc1cccc(-c2cc3nc(NCCOc4ccccc4Cl)n(C)c(=O)c3s2)c1`, for which the activation is 0.22%.
Then `COc1ccc(-c2cc3n(n2)CCc2nc4ccccc4n2-3)cc1`, with 1.57%; and `O=C(c1ccccc1)C(O)(CN1CCCCC1)c1ccccc1` (stereo unspecified), with -0.03%.
Consider `CN(C)C(CNC(=O)c1cc2ccccc2o1)c1ccccc1` (stereo unspecified), for which the activation was 0.25%.
Then `CC1CN(C(=S)Nc2ccc(S(N)(=O)=O)cc2)CC(C)O1` (stereo unspecified), with 0.5%.
Regarding `CC(C)C(=O)Nc1cccc(NC(=O)c2ccc([N+](=O)[O-])cc2Cl)c1`, the activation was -0.06%.
Then `CN(C)Cc1cn(-c2ccc(-c3noc4c3C(=O)N(CC(=O)N3CCOCC3)CC4)cc2)nn1`, with -1.17%; and `O=C(Nc1cccc(Cl)c1Cl)c1ccccc1NC(=O)C1CC=CCC1C(=O)O` (stereo unspecified), with 5.07%; and `O=C(Nc1ccc2c(c1)CCC2)c1ccc(Br)s1`, with 19.2% (active).
As for `COc1ccc(-c2ccccc2C2Cc3nnccc3CN2C(=O)Nc2ccccc2)cc1` (stereo unspecified), the activation is -0.36%.
In the case of `Nc1ncnc2c1ncn2C1OC(CO)CC1O` (stereo unspecified), the activation is -1.31%.
Turning to `CC(=O)Nc1ccc(S(=O)(=O)NCC(=O)OCC(=O)c2ccc[nH]2)cc1`, the activation was -0.16%.
Then `CC(C)CC(=O)N1CCC(O)(CS(=O)(=O)Cc2ccccc2)CC1`, with -2.29%; and `CC1(c2nnc(-c3ccncc3)o2)CC(c2cccnc2)=NO1` (stereo unspecified), with 3.68%.
Then `CN1C(=O)C(Br)(Br)CC1c1cccnc1` (stereo unspecified), with 2.1%.
For `CCS(=O)(=O)c1ccc2oc(SCC(=O)N3c4ccccc4CC3C)nc2c1` (stereo unspecified), the activation was -2.27%.
In the case of `Cc1ccccc1CN1CCCCC(NC(=O)Nc2ccccc2F)C1=O` (stereo unspecified), the activation is -3.67%.
Then `O=C(Nc1ccc(S(=O)(=O)N2CCCC2)cc1Cl)C1=COCCO1`, with -1.4%; and `C=CCN1C(=O)[C@@H](CC(=O)NCC2CCCCC2)[C@]2(C(=O)OC)CCCCC=C12`, with 2.02%.

These data come from PubChem BioAssay AID687014 (The Scripps Research Institute Molecular Screening Center, 2013).
